PubChem BioAssay (NCI)
This is part of a sample that, as a whole, favours compounds with a hit. Of some 79,000 tested, about 15% had one in any assay. Active and inactive are the calls of the source. Cut-off read from the data, not from the text of the source: active = growth inhibition above about 70%; inactive = the rest.

Assays:
[1] = NCI Yeast Anticancer Drug Screen. Data for the rad50 strain (AID 155);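 note: 0% = growth of vehicle-only cultures of the same strain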; settings: S. cerevisiae rad50 strain growth inhibition; at 50.0 µM; stronger effect = higher value
How it was run: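 Relative growth inhibition (compound vs vehicle) was measured in yeast with a defined repair-gene alteration.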

[2] = NCI Yeast Anticancer Drug Screen. Data for the mec2-1 strain (AID 157); settings: S. cerevisiae mec2-1 strain, at 50.0 µM, stronger effect = higher value
How it was run: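 Yeast mec2-1 mutant treated with compound. Readout: growth inhibition vs vehicle controls.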

[3] = NCI Yeast Anticancer Drug Screen. Data for the sgs1 mgt1 strain (AID 161);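 note: 0% = growth of cultures given vehicle only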; settings: S. cerevisiae sgs1 mgt1 strain, at 50.0 µM, stronger effect = higher value
How it was run: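 Mutant yeast exposed to compound; growth scored against vehicle-only wells.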

[4] = NCI Yeast Anticancer Drug Screen. Data for the cln2 rad14 strain (AID 165);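 note: 0% = growth equal to vehicle treated cultures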; settings: S. cerevisiae cln2 rad14 strain, at 50.0 µM, stronger effect = higher value
How it was run: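 cln2 rad14 yeast strain; compound exposure; growth inhibition read vs vehicle controls.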

[5] = NCI Yeast Anticancer Drug Screen. Data for the bub3 strain (AID 167); settings: S. cerevisiae bub3 mutant strain, at 50.0 µM, stronger effect = higher value
How it was run: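 Screening used yeast with an engineered genetic alteration affecting cell cycle control. Compound-exposed cultures were compared with vehicle cultures, and reduced growth was taken as inhibition.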

[6] = NCI Yeast Anticancer Drug Screen. Data for the mlh1 rad18 strain (AID 175); settings: S. cerevisiae mlh1 rad18 strain growth inhibition; at 50.0 µM; stronger effect = higher value
How it was run: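 Yeast w/ defined DNA-repair lesions; compound exposure; growth vs vehicle controls → % inhibition.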

Measured: growth inhibition

CCc1c([N+](=O)[O-])cc(C(C)(C)C)c(OC)c1[N+](=O)[O-]
inactive: [1] -9.05% | [2] -9.75% | [3] 0.6% | [4] -17.6% | [5] 20.2% | [6] -31.6%

Cc1cc(C)nc(Sc2c([N+](=O)[O-])ncn2C)n1
inactive: [1] 4.1% | [2] -17.3% | [3] -20.9% | [4] 4.65% | [5] 12.6% | [6] -10.3%

Nc1nc(CCC(=O)Nc2cccc(C(F)(F)F)c2)cc(-c2ccc3ccccc3c2)n1
inactive: [1] -8.3% | [2] -23.5% | [3] -77.7% | [4] -10.2% | [5] -5.5% | [6] -31.6%

COC(=O)CC1C2C=CN(C(=O)OC)N(C(=O)OC)C21 (stereo not drawn)
inactive: [1] -3.3% | [2] 4.25% | [3] 6.35% | [4] 10.8% | [5] 5.7% | [6] 3.9%

O=NN(CC1(O)OCC(O)C(O)C1O)C(Cc1c[nH]c2ccccc12)C(=O)O (stereo not drawn)
inactive: [1] -8.7% | [2] -22.9% | [3] -27.1% | [4] 2.1% | [5] -0.5% | [6] -4.8%

N#CC1C(=O)NC(=O)C(C#N)C1c1ccc(Cl)cc1Cl (stereo not drawn)
inactive: [1] 38.9% | [2] 10.1% | [3] 32.6% | [4] 22.1% | [5] -3.55% | [6] 19.9%

COc1c(C)cc2c(C(C)C)c(O)c(O)c(C=O)c2c1O
active: [1] 86.1% | [2] 88.2% | [3] 80.5% | [4] 79% | [5] 80.8% | [6] 76.3%

c1ccc(-n2nc3ccc4nonc4c3n2)cc1
inactive: [1] -17.9% | [2] -20.8% | [3] -10.5% | [4] 7.4% | [5] -0.05% | [6] -1.55%

CCOC(=O)Cn1nnnc1N
inactive: [1] -3.4% | [2] 23.6% | [3] -5.2% | [4] -21.9% | [5] -13.8% | [6] 30.6%

Cc1ccc(S(=O)(=O)N/N=C2/CCC(C(C)(C)C)CC2Br)cc1 (stereo not drawn)
inactive: [1] 3.9% | [2] -2.4% | [3] -6.35% | [4] -2.9% | [5] 17.4% | [6] 2.1%

CC(=O)OC(C)(C#N)C(C)(C#N)OC(C)=O (stereo not drawn)
inactive: [1] -13.3% | [2] -6.4% | [3] -1.1% | [4] -37.1% | [5] -8.75% | [6] -20.3%

Cc1ccc(C)c2c1C(=O)c1ccccc1C2(O)C#Cc1ccccc1 (stereo not drawn)
inactive: [1] 27.6% | [2] 1.45% | [3] 29.4% | [4] 21.1% | [5] 31.7% | [6] 23.2%

CC(C)CC(O)C(C)C (stereo not drawn)
inactive: [1] -18.3% | [2] -15.8% | [3] 0.15% | [4] 31.3% | [5] -6.8% | [6] 1.35%

Cc1cc(C(=O)CSC(=S)SC(C)(C)C)ccc1Cl
inactive: [1] 9.3% | [2] -30.1% | [3] -5.85% | [4] 4.45% | [5] -17.9% | [6] -5.2%

CCN(CC)CCN1C(=O)C2C3C=CC(C3)C2C1=O (stereo not drawn)
inactive: [1] -15.1% | [2] -15.4% | [3] 3.25% | [4] -14.9% | [5] -3.25% | [6] -14.9%

CN(C)C(=O)CCOc1ccccc1
inactive: [1] 0.55% | [2] -12.6% | [3] -18.9% | [4] -56.3% | [5] -7.05% | [6] -7.2%

COC1=CC(=O)c2ccc(C(C)C)cc2C1(C)C1=NC(C)(C)CO1 (stereo not drawn)
inactive: [1] -1.55% | [2] -14.4% | [3] -0.85% | [4] 16.8% | [5] -6.45% | [6] -9.8%

CCN(CC)CCOC(=O)c1ccc(N=Nc2ccc(O)cc2O)cc1
inactive: [1] -12.8% | [2] -2.7% | [3] -1.3% | [4] -21.7% | [5] -24.5% | [6] -17.1%

Cc1ccc(N=c2oc3c(ccc4ccccc43)nc2Nc2ccc(C)cc2)cc1
inactive: [1] -33.5% | [2] -32.5% | [3] -46.2% | [4] -35.5% | [5] -32.8% | [6] -19%

CC(C)C(=NNC(N)=O)C(C)C
inactive: [1] 2.1% | [2] 2.2% | [3] -1.35% | [4] -3.7% | [5] -6.95% | [6] -8.4%

CCOC(=O)C1=C(NC(C)=O)Sc2ccccc2C1
inactive: [1] 27.9% | [2] 6.6% | [3] 1.8% | [4] -19.3% | [5] 2.45% | [6] 25%

CCCCC(CC)COS(=O)(=O)O (stereo not drawn)
inactive: [1] -16.3% | [2] 2.25% | [3] -30.9% | [4] -42% | [5] -27% | [6] -42%

O=C1c2ccccc2C(=O)C1(c1ccccn1)[N+](=O)[O-]
inactive: [1] 5.55% | [2] 1.45% | [3] -0.2% | [4] 2% | [5] 13.6% | [6] 3.95%

CCOC(=O)/C=C/c1ccccn1
inactive: [1] -15.3% | [2] -9.5% | [3] -35.5% | [4] 11.9% | [5] -12.8% | [6] -25.6%

CCOC(=O)Nc1nn(-c2ccc3ccccc3n2)c(=O)[nH]1
inactive: [1] 15.7% | [2] 1.65% | [3] 10.7% | [4] 11.9% | [5] 7.75% | [6] 13.7%

CCCCCCCCCCCCCC(=O)N(CCCCCCCCC)CC(O)C(O)C(OC1OC(CO)C(O)C(O)C1O)C(O)CO (stereo not drawn)
inactive: [1] -13.8% | [2] -41.4% | [3] -17.4% | [4] -28.4% | [5] -49.1% | [6] -56.5%

c1cc2cc3c4c5c(cc6ccc7cc8cc9c%10c8c8c7c6c5c8c5c%10c(c1C9N1CCOCCOCCOCCOCCOCC1)c2c45)C3 (stereo not drawn)
inactive: [1] -15.1% | [2] -2.35% | [3] 3.1% | [4] 17.7% | [5] 3.35% | [6] -9.9%

CN1CCC(C)(c2ccccc2)C(=O)C1 (stereo not drawn)
inactive: [1] 2% | [2] 3.85% | [3] 11% | [4] -28.6% | [5] -10.3% | [6] 12.7%

CCc1c(O)nc(Nc2nc3ccccc3[nH]2)[nH]c1=O
inactive: [1] -34.4% | [2] -21.8% | [3] -21.4% | [4] -23.5% | [5] -33% | [6] -56.5%

Cc1ccc(SCC(CF)OC(C)n2cnc3c(Cl)nc(N)nc32)cc1 (stereo not drawn)
inactive: [1] 14.3% | [2] 1.05% | [3] 30.6% | [4] 39.6% | [5] 41.7% | [6] -36.7%

CCOCC(=O)N[C@H]1CCc2cc(OC)c(OC)c(OC)c2-c2ccc(SC)c(=O)cc21
inactive: [1] 10.7% | [2] 26.9% | [3] 12.2% | [4] -53.6% | [5] -8.3% | [6] 47.1%

CC1(C)CC(=O)C(C=O)C(=O)C1
inactive: [1] -6.85% | [2] -13.7% | [3] -38.3% | [4] -2.3% | [5] 3% | [6] -22.9%

CC1CN=C(N(Cc2ccc(F)cc2)C(=O)Nc2ccc(Cl)cc2)S1 (stereo not drawn)
inactive: [1] -35.5% | [2] -8.95% | [3] -41.5% | [4] 1.6% | [5] 7.7% | [6] -34.3%
